In PubChem BioAssay AID652054 (National Center for Advancing Translational Sciences (NCATS), 2013):
Among all 360,000 compounds or so, about 9,100 (2.5%) were called active. About 4% were inconclusive and are not listed. The entries come from a sample that favours actives as a whole. A number with no mark means an inactive call. Cut-off read from the data, not from the text of the source: active = max response below about -50%; inconclusive = no clear call, values can overlap the other calls; inactive = above that.

target: D(3) dopamine receptor (Homo sapiens) (UniProt P35462); assay: qHTS of D3 Dopamine Receptor Antagonist: qHTS; conditions: D3R cells, DiscoveRx beta-arrestin luminescence, antagonist mode; active compounds read low
Sequence (P35462 whole entry, looked up): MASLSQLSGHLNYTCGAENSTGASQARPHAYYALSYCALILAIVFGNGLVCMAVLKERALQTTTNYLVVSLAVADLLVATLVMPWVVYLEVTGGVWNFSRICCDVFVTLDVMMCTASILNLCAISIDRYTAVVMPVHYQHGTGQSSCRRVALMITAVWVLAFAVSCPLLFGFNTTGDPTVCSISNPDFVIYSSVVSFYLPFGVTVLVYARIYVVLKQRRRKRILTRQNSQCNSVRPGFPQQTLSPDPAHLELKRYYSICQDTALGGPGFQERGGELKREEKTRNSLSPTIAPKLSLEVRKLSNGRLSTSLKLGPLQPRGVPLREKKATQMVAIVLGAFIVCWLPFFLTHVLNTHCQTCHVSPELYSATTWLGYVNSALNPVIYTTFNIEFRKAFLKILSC
Summary of the method: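 Cells expressing the human receptor were seeded at 1500 cells/well, incubated overnight at 37 degrees C in 5% CO2, then exposed to library compounds with dopamine controls for 90 minutes at 37 degrees C before luminescent detection.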
% is set by controls: 0 for no effect and ±100 for the full control effect.

Q: How did the max response, negative = inhibition turn out when CCOc1ccc(CCN2C(=S)N([C@@H](CC(C)C)CN3CCC[C@@H]3CN3C(=S)NC[C@@H]3Cc3ccc(O)cc3)C[C@@H]2CC(C)C)cc1 was run?
A: 21.8%

Q: Which max response, negative = inhibition does the source give for CN(C)Cc1ccccc1C1(O)c2ccccc2CSc2ccccc21 (configuration not stated) here?
A: -12.3%

Q: Which max response, negative = inhibition does the source give for CC(C)(C)c1ccc(C(=O)N2CCC(C(=O)N3CCCCC3)CC2)cc1 here?
A: 7.98%

Q: Which max response, negative = inhibition does the source give for CCOc1ccc(CN2CCN(Cc3ccc4cc(F)ccc4n3)CC2CCO)cc1 (configuration not stated) here?
A: -27.2%

Q: CC1CCCCN1S(=O)(=O)c1ccc(S(=O)(=O)N(CC(=O)Nc2ccccc2)Cc2cccs2)cc1 (configuration not stated) was tested. Which max response, negative = inhibition did it give?
A: 28.7%

Q: For CCc1nc2ccc(C(=O)N3CCN(S(=O)(=O)CC)CC3)cn2c1N(C=O)CCC(C)C, which max response, negative = inhibition is on record?
A: -18.9%

Q: CC(=O)Nc1ccc(NC(=O)COc2ccccc2C(=O)Nc2cccc(Cl)c2Cl)cc1 was tested. Which max response, negative = inhibition did it give?
A: -0.418%

Q: With COc1ccc([C@H]2N[C@]3(CCCN(Cc4ccco4)C3=O)[C@H]3C(=O)N(C)C(=O)[C@@H]23)cc1 as the compound, how does the max response, negative = inhibition read?
A: -22%

Q: How did the max response, negative = inhibition turn out when Clc1ccccc1Nc1nc(NCc2cccs2)nc2ccsc12 was run?
A: 31.9%

Q: Which max response, negative = inhibition does the source give for CC(=O)Nc1ccc(N2C(=O)C3C4CC(=O)C(c5ccccc54)C3C2=O)cc1 (configuration not stated) here?
A: -60% (active)

Q: With O=[N+]([O-])c1ccc(N=NNc2ccc([N+](=O)[O-])cc2)cc1 as the compound, how does the max response, negative = inhibition read?
A: -50.6% (active)

Q: How did the max response, negative = inhibition turn out when CCCCNC(=O)C[C@@H]1C[C@@]2(C(=O)OC)CC(C)(C)CC=C2N(Cc2ccco2)C1=O was run?
A: 22.3%

Q: For CCOC(=O)N1CCN(C(=O)C[C@@H]2C[C@@]3(C(=O)OC)CC(C)(C)CC=C3N(Cc3ccco3)C2=O)CC1, which max response, negative = inhibition is on record?
A: -6.32%

Q: With CCc1ccccc1NC(=O)CSc1nnc([C@@H](NC(=O)OC(C)(C)C)C(C)CC)o1 (some centres not stated) as the compound, how does the max response, negative = inhibition read?
A: -1.74%

Q: How did the max response, negative = inhibition turn out when CC1CSc2nnc(CCc3ccccc3)n21 (configuration not stated) was run?
A: -21.1%

Q: How did the max response, negative = inhibition turn out when O=C(O)C1=C(C(=O)O)C2CCC1C2 was run?
A: -3.55%

Q: How did the max response, negative = inhibition turn out when Cc1cc(OCCN2CCCC2)ccc1C(C)C was run?
A: 0%

Q: How did the max response, negative = inhibition turn out when CC(C)(C)CC(=O)Nc1nc(C(N)Cc2ccc(C(F)(F)F)cc2)cs1 (configuration not stated) was run?
A: 0%

Q: Which max response, negative = inhibition does the source give for O=C(N/N=C/c1cc(Cl)cc([N+](=O)[O-])c1O)C(O)(c1ccccc1)c1ccccc1 here?
A: -89.3% (active)

Q: With C[C@H](CO)N1C[C@H](C)[C@@H](CN(C)S(=O)(=O)c2ccc(F)cc2)OCc2cnnn2CCCC1=O as the compound, how does the max response, negative = inhibition read?
A: -22.3%

Q: How did the max response, negative = inhibition turn out when Cc1cccc(CS(=O)(=O)c2ncc(Cl)c(C(=O)Nc3ccc(F)cc3)n2)c1 was run?
A: -105% (active)

Q: For COc1cccc(NC(=O)C2(C)CCN2Cc2ccccc2Cl)c1 (configuration not stated), which max response, negative = inhibition is on record?
A: 9.45%

Q: How did the max response, negative = inhibition turn out when O=C(Nc1ccccc1)O/N=C1/CCCc2occc21 was run?
A: -1.95%

Q: With O=C1C(Cl)=C(Oc2ccccc2)C(=O)c2ccccc21 as the compound, how does the max response, negative = inhibition read?
A: -90.6% (active)

Q: How did the max response, negative = inhibition turn out when CCOc1cc(/C=N/NC(=O)c2c(C)nc3ccc(Cl)cn23)ccc1O was run?
A: -5.49%

Q: How did the max response, negative = inhibition turn out when CCOc1ccc2[nH]c(=O)c(CN(CCCO)C(C)=O)cc2c1 was run?
A: 3.99%

Q: With CC(=O)Nc1cc(-c2ccccc2F)cn2c(-c3cccc(C(F)(F)F)c3)cnc12 as the compound, how does the max response, negative = inhibition read?
A: -2.07%

Q: COc1ccc(S(=O)(=O)N2CCN(CC(=O)N3CCNC3=O)CC2)cc1OC was tested. Which max response, negative = inhibition did it give?
A: 3.73%

Q: How did the max response, negative = inhibition turn out when CCOC(=O)C1(C)CCCN(C(=O)c2ccc(F)c(Cl)c2)C1 (configuration not stated) was run?
A: 104%

Q: How did the max response, negative = inhibition turn out when COc1ccc(-c2cc(NC=O)c3ncc(-c4cccc(C(=O)N(C)C)c4)n3c2)c(OC)c1 was run?
A: -2.96%

Q: COc1ccc(S(=O)(=O)/N=C2\C=C(NS(=O)(=O)c3ccccc3)C(=O)c3ccccc32)cc1 was tested. Which max response, negative = inhibition did it give?
A: -59.6% (active)

Q: COc1ccccc1NC(=O)C(CC(=O)O)Cc1cc(C)cc(C)c1 (configuration not stated) was tested. Which max response, negative = inhibition did it give?
A: -7.58%

Q: Which max response, negative = inhibition does the source give for COc1ccc(-n2cc(CN(C)Cc3n[nH]c(=O)[nH]3)c(-c3cccc(F)c3)n2)cc1 here?
A: 0.876%

Q: Which max response, negative = inhibition does the source give for O=C(CO/N=C/c1ccccc1O)NNC(=O)c1ccccc1Cl here?
A: -53.5% (active)

Q: How did the max response, negative = inhibition turn out when OC(COc1ccc2c(c1)CCC2)CN1CCN(c2cccc(Cl)c2)CC1 (configuration not stated) was run?
A: 0%

Q: Which max response, negative = inhibition does the source give for CO[C@@H]1CN(C)C(=O)c2cc(NC(=O)Nc3cc(F)ccc3F)ccc2OC[C@H](C)N(C(=O)c2ccccn2)C[C@@H]1C here?
A: -21.4%

Q: How did the max response, negative = inhibition turn out when NC(c1csc(NC(=O)Nc2ccccc2Oc2ccccc2)n1)c1ccccc1Cl (configuration not stated) was run?
A: 46.2%

Q: How did the max response, negative = inhibition turn out when O=C(NCc1nnnn1-c1ccc(Cl)cc1)c1ccc([N+](=O)[O-])o1 was run?
A: 10.2%

Q: Which max response, negative = inhibition does the source give for CNc1cc(-c2c(OC)cccc2OC)ncn1 here?
A: -17.3%

Q: For CCc1nnc(NC(=O)c2cc(S(=O)(=O)N3CCCCC3)ccc2C)s1, which max response, negative = inhibition is on record?
A: -2.53%

Q: CCNC(=S)NNC(=O)C1CCN(Cc2ccccc2)CC1 was tested. Which max response, negative = inhibition did it give?
A: -27.2%

Q: With Cc1cc(=O)oc2c(C)c(OC(C)C(=O)NC3CCN(Cc4ccccc4)CC3)ccc12 (configuration not stated) as the compound, how does the max response, negative = inhibition read?
A: 4.52%

Q: With O=C(O)c1ccc(NS(=O)(=O)c2cccc3nsnc23)cc1 as the compound, how does the max response, negative = inhibition read?
A: -88.2% (active)

Q: With COc1ccc(Cl)cc1NC(=O)CN(C)C(=O)c1cn(-c2ccccc2)nc1-c1cccs1 as the compound, how does the max response, negative = inhibition read?
A: 0.189%

Q: For CN1CCN(S(=O)(=O)c2ccc(N3CCN(c4ccccc4O)CC3)c([N+](=O)[O-])c2)CC1, which max response, negative = inhibition is on record?
A: -19.5%

Q: How did the max response, negative = inhibition turn out when CC(CCc1ccccc1)NC(=O)c1ccc(Br)o1 (configuration not stated) was run?
A: -10.2%

Q: For O=C(C(c1ccccc1)c1ccccc1)N1CCN(CC(O)COc2ccccc2)CC1 (configuration not stated), which max response, negative = inhibition is on record?
A: -23.3%

Q: How did the max response, negative = inhibition turn out when c1cc(-c2nn[nH]n2)ccc1CN1CCCCC1 was run?
A: -18.9%

Q: Which max response, negative = inhibition does the source give for O=[N+]([O-])c1c(NCCO)cc(Sc2nc3ccccc3s2)c2nonc12 here?
A: -81.4% (active)

Q: COc1nc(NC2CCCCC2)nc(N2CCCCCC2)n1 was tested. Which max response, negative = inhibition did it give?
A: -62.8% (active)

Q: With CCN1CCN(c2nc(Nc3cccc(F)c3)nc(N)c2[N+](=O)[O-])CC1 as the compound, how does the max response, negative = inhibition read?
A: -76.5% (active)

Q: For COc1cncc(-c2cnc3sc(NCCc4ccccn4)nn23)c1, which max response, negative = inhibition is on record?
A: 60.8%

Q: With COc1ccc(Cl)cc1NC(=O)C(C)N1CCc2ccccc21 (configuration not stated) as the compound, how does the max response, negative = inhibition read?
A: -7.48%

Q: How did the max response, negative = inhibition turn out when C[C@H]1CN([C@@H](C)CO)S(=O)(=O)c2ccc(Br)cc2O[C@H]1CN(C)C(=O)c1cnccn1 was run?
A: -8.27%

Q: How did the max response, negative = inhibition turn out when COc1cccc(CNc2nc(NCc3ccccc3OC)nc3ccsc23)c1 was run?
A: 31.6%

Q: With CC(C)C1Cc2[nH][nH]c(=O)c2C(c2ccc(Cl)cc2)O1 (configuration not stated) as the compound, how does the max response, negative = inhibition read?
A: -0.765%

Q: For O=C(NC1CCCC1)C1c2ccccc2OCC(=O)N1Cc1ccccc1 (configuration not stated), which max response, negative = inhibition is on record?
A: 4.78%
